Laboratory results taken from PubChem BioAssay.
Values joined by “and” are separate entries in the source; they are usually repeats but may differ in a detail not shown here. Identical values can stand only once. Results filed as inconclusive are left out. Active and inactive are the calls of the source. Rule as the data show it, unless noted: active = inhibition above about 80%; inactive = the rest.

Legend:
[1] = JHH-DIPG-1 glioma cell viability, MIPE5.0 library, CellTiter-Glo luminescence, qHTS (AID 1347067; cut-off not given, nearly all actives have AC50 up to about 26 µM;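 also: cells exposed to compound for 48 hours before readout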); conditions: JHH-DIPG-1 glioma viability, CellTiter-Glo ATP luminescence
[2] = growth inhibition of DIPG cells – cell-based, MIPE5.0 library, qHTS (AID 1347068; cut-off not given, nearly all actives have IC50 up to about 30 µM); conditions: SU-DIPG-XXV viability
[3] = viability loss with induced miR-34 in A549 – imaging, A549 dox-inducible miR-34, nuclei and caspase counts, primary screen (AID 1347080;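 active = compounds whose cell count with miR-34 switched on is under 0.7 times the count with it off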); conditions: A549 miR-34 inducible, Hoechst nuclei count, 48 h
[4] = MELAS cybrid and Rieske KO viability enhancers – cell-based, MELAS cybrids, Rieske KO mouse fibroblasts, CellTiter-Glo, primary screen (AID 1508586;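 active = mean z-score across replicates of 1.96 or higher in either the MELAS or the Rieske mutant cell line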;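 also: z relative to plate mean and SD of compound and empty wells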); conditions: low glucose
[5] = growth inhibition, single agent or in combination, cell-based, chromothripsis tumors, cisplatin or BGB combos (AID 1671449); conditions: LFS_MB_P medulloblastoma cells;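 also: cells exposed for 96 hours; 0% = vehicle DMSO and 100% = killing by high DMSO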
[6] = growth inhibition, single agent and combos, cell-based, chromothripsis tumors, cisplatin or BGB combos (AID 1671450); conditions: HDN33 neuroblastoma cells, stronger effect = higher value;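 also: cells exposed to compound for four days; 0% = vehicle DMSO and 100% = cell killing by high DMSO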
[7] = growth inhibition, single agents and combos, ICB984, cell-based, cisplatin or BGB combos, synergistic combos for chromothripsis tumors (AID 1671451; call rule not given here;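 also: cells exposed for 96 hours before readout; 0% = vehicle DMSO and 100% = killing by high DMSO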); conditions: ICB984 medulloblastoma cells, drug combinations, stronger effect = higher value
[8] = growth inhibition, single agents and combos, LFS_MB_1R, cell-based, cisplatin or BGB combos, synergistic combos for chromothripsis tumors (AID 1671452); conditions: LFS_MB_1R medulloblastoma cells, stronger effect = higher value;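 also: cells exposed for 96 hours before readout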
[9] = growth inhibition, single agents and combos, HTB85, cell-based, BGB or cisplatin IC20 combos, synergistic combos for chromothripsis tumors (AID 1671453); conditions: HTB85 osteosarcoma cells, drug combinations, stronger effect = higher value;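 also: cells exposed for 96 hours before readout; 0% = vehicle DMSO and 100% = high DMSO killing control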
[10] = growth inhibition, single agents and combos, CRL2098, cell-based, BGB or cisplatin IC20 combos, synergistic combos for chromothripsis tumors (AID 1671454); conditions: CRL2098 osteosarcoma cells, drug combinations, stronger effect = higher value;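 also: cells exposed for 96 h before readout; 0% = vehicle DMSO and 100% = killing by high DMSO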
[11] = growth inhibition, single agents and combos, HD-MB03, cell-based, BGB or cisplatin IC20 combos, synergistic combos for chromothripsis tumors (AID 1671455; in the data active = inhibition above about 83%;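 also: 0% = vehicle DMSO and 100% = high DMSO as cytotoxic control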); conditions: HD-MB03 medulloblastoma cells, stronger effect = higher value
[12] = growth inhibition, single agents and combos, UWB1.289, cell-based, BGB or cisplatin combos, synergistic combos for chromothripsis tumors (AID 1671456); conditions: UWB1.289 ovarian carcinoma cells, stronger effect = higher value;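 also: cells exposed to compound for four days; 0% = vehicle DMSO and 100% = killing by high DMSO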
[13] = growth inhibition, single agents and combos, LFS_MB_2R, cell-based, cisplatin combos, synergistic combos for chromothripsis tumors (AID 1671457); conditions: LFS_MB_2R medulloblastoma cells, stronger effect = higher value;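 also: cells exposed to compound for four days before readout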
[14] = growth inhibition, MDA-MB-436, cell-based, BGB or cisplatin combos, synergistic combos for chromothripsis tumors (AID 1671458; call rule not given here;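 also: cells exposed for 96 hours; 0% = vehicle DMSO and 100% = killing by high DMSO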); conditions: MDA-MB-436 breast carcinoma growth inhibition, drug combinations, stronger effect = higher value
[15] = UWB1.289_BRCA1 ovarian cancer growth, cell-based, BGB or cisplatin combinations (AID 1671459); conditions: UWB1.289 BRCA1 ovarian carcinoma, drug combinations, stronger effect = higher value
[16] = drug combination toxicity in non-malignant astrocytes – cell-based, BGB or cisplatin IC20 combos, cytotoxicity control for chromothriptic childhood tumor combination screen (AID 1671460); conditions: Human astrocytes, viability inhibition, drug combinations, at 0.5 µM, stronger effect = higher value;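 also: cells exposed to compounds for 96 hours before viability readout; 0% = vehicle and 100% = killing control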
[17] = BT084 cell growth, single and combined drugs, ICGC_MB145, cisplatin and BGB IC40 combos (AID 1671461); conditions: BT084 medulloblastoma cells, drug combinations, stronger effect = higher value;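 also: cells exposed to drugs for 96 hours; 0% = vehicle DMSO and 100% = high DMSO full killing control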
[18] = RCMB18 cell growth, single agent and combined, cisplatin and BGB IC40 combos (AID 1671462); conditions: RCMB18 medulloblastoma cells, stronger effect = higher value;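 also: cells exposed to compound for four days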
[19] = CRL1545 cell growth, single agent and combined, cisplatin and BGB IC20 combos (AID 1671464); conditions: CRL1545 osteosarcoma cells, stronger effect = higher value;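 also: cells exposed to compound for 96 hours before readout; 0% = vehicle DMSO and 100% = high DMSO killing control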
[20] = measured here: combination with BGB IC40, at 0.05 µM
[21] = measured here: with BGB IC20 combination, at 0.5 µM
[22] = measured here: with cisplatin IC20 combination, at 0.5 µM
[23] = measured here: combination with cisplatin, at 0.5 µM
[24] = measured here: combination with cisplatin, at 5 µM

## Nc1nc(F)nc2c1ncn2C1OC(COP(=O)(O)O)C(O)C1O (stereo unspecified)
[1]
  outcome: inactive
[2]
  outcome: inactive
[3]; stronger effect = lower value, cell number ratio, induced over uninduced
  fold change: 0.831 (inactive)
[3]; measured here: relative caspase fold change +Dox/-Dox
  fold change: 1.44
[3]; measured here: total cells with miR-34 induction, stronger effect = lower value
  cell count: 1120
[3]; measured here: total cells without miR-34 induction
  cell count: 1350
[4]; MELAS cybrid survival, CellTiter-Glo 48 h, stronger effect = higher value
  z-score: 1.34 (inactive)
[4]; Rieske KO mouse fibroblast survival, CellTiter-Glo 72 h
  z-score: 0.326
[5]; at 0.5 µM, stronger effect = higher value
  inhibition: -6.1% (inactive) and -16% (inactive)
[5]; measured here: combination with BGB IC20, at 0.005 µM
  inhibition: -22.8% and 0.183%
[5]; measured here: combination with BGB IC40, at 0.005 µM
  inhibition: -34.6% and 88.8%
[5]; [20]
  inhibition: -38.1% and -2.46%
[5]; measured here: combination with cisplatin, at 0.5 µM, stronger effect = higher value
  inhibition: -18.5% and -25%
[5]; measured here: combination with cisplatin, at 5 µM, stronger effect = higher value
  inhibition: -36% and -9.03%
[6]; BGB combo, at 5 µM
  inhibition: 8.47% and 22.7%
[6]; at 0.5 µM
  inhibition: -18.9% (inactive) and 5.11% (inactive)
[6]; cisplatin combo, at 5 µM
  inhibition: 34% and 24.2%
[6]; [21]
  inhibition: -23% and -1.08%
[6]; [22]
  inhibition: -13.9% and 12.9%
[6]; single agent, at 5 µM
  inhibition: 32.2% and 15.4%
[7]; BGB IC20 combo, at 0.005 µM
  inhibition: -19.2% and -1.57%
[7]; BGB IC40 combo, at 0.005 µM
  inhibition: -13.6% and -18.3%
[7]; BGB IC40 combo, at 0.05 µM
  inhibition: -31.2% and -1.01%
[7]; at 0.5 µM
  inhibition: -29.2% (inactive) and -28.4% (inactive)
[7]; cisplatin combo, at 0.05 µM
  inhibition: -35.9% and -6.12%
[7]; cisplatin combo, at 0.5 µM
  inhibition: -20.9% and -39.7%
[7]; cisplatin combo, at 5 µM
  inhibition: -37.1% and 11.4%
[7]; measured here: 5 uM single agent, at 5 µM
  inhibition: 0.546% and -0.896%
[8]; at 0.5 µM
  inhibition: -6.95% (inactive) and -19.6% (inactive)
[8]; [20]
  inhibition: -26.6% and -4.09%
[8]; [23]
  inhibition: -0.649% and -47.1%
[8]; [24]
  inhibition: -27.4% and 0.798%
[9]; at 0.5 µM
  inhibition: -3.37% (inactive) and -4.43% (inactive)
[9]; measured here: with BGB IC20, at 0.5 µM
  inhibition: -4.86% and 13.2%
[9]; measured here: with BGB IC20, at 5 µM
  inhibition: 45.3% and 42.7%
[9]; measured here: with cisplatin IC20, at 0.5 µM
  inhibition: -6.04% and -18.8%
[9]; measured here: with cisplatin IC20, at 5 µM
  inhibition: 12.2% and 45.7%
[9]; single agent, at 5 µM
  inhibition: 36% and 50.6%
[10]; at 0.5 µM
  inhibition: 89.7% (active) and 91.2% (active)
[10]; measured here: combination with BGB at IC20, at 0.5 µM
  inhibition: 89.6% and 91.3%
[10]; measured here: combination with cisplatin at IC20, at 0.5 µM
  inhibition: 88.8% and 92.6%
[11]; at 0.5 µM
  inhibition: -9.66% (inactive) and -9.92% (inactive)
[11]; measured here: combo with BGB at IC20, at 0.5 µM
  inhibition: -18.1% and -5.96%
[11]; measured here: combo with cisplatin at IC20, at 0.5 µM
  inhibition: -7.22% and -17%
[12]; at 0.5 µM
  inhibition: 0.55% (inactive) and 0.43% (inactive)
[12]; measured here: inhibition with BGB combination, at 0.05 µM
  inhibition: -14.7% and -18.8%
[12]; measured here: inhibition with cisplatin combination, at 0.05 µM
  inhibition: 7.04% and -2.8%
[13]; at 0.5 µM
  inhibition: -15.7% (inactive) and -21.8% (inactive)
[13]; [23]
  inhibition: -20.2% and -35.8%
[13]; [24]
  inhibition: -11.6% and -19.4%
[14]; at 0.5 µM
  inhibition: -9.15% (inactive) and -15.9% (inactive)
[14]; measured here: BGB combination, at 0.5 µM
  inhibition: -8.11% and -21.9%
[14]; measured here: BGB combination, at 5 µM
  inhibition: -2.69% and -3.01%
[14]; measured here: cisplatin combination, at 0.5 µM
  inhibition: -21.1% and -19.1%
[14]; measured here: cisplatin combination, at 5 µM
  inhibition: -5.75% and -5.25%
[15]; BGB combination, concentration series, at 5 µM
  inhibition: 11.6% and 15.8%
[15]; at 0.5 µM
  inhibition: -0.02% (inactive) and -0.87% (inactive)
[15]; cisplatin combination, concentration series, at 5 µM
  inhibition: 11.9% and 23.4%
[16]
  inhibition: 1.35% (inactive) and 3.3% (inactive)
[16]; measured here: combo with BGB IC20
  inhibition: -1.03% and 7.99%
[16]; measured here: combo with cisplatin IC20
  inhibition: -5.99% and 1.9%
[17]; at 0.5 µM
  inhibition: -11.5% (inactive) and -3.83% (inactive)
[17]; cisplatin combination, at 0.5 µM
  inhibition: -36% and -5.18%
[17]; cisplatin combination, at 5 µM
  inhibition: 4.67% and -96.3%
[17]; measured here: BGB IC40 combination 0.05 uM, at 0.05 µM
  inhibition: -40.8% and -7.89%
[17]; single agent, at 5 µM
  inhibition: -1.22% and 8.96%
[18]; at 0.5 µM
  inhibition: -12.8% (inactive) and -10.2% (inactive)
[18]; cisplatin combo, at 5 µM
  inhibition: 18.6% and -15.8%
[18]; measured here: BGB IC40 combination, at 0.05 µM
  inhibition: -56.2% and -25.6%
[18]; [23]
  inhibition: 24.5% and -1.4%
[18]; single agent, at 5 µM
  inhibition: -15.5% and 3.22%
[19]; at 0.5 µM
  inhibition: -20.4% (inactive) and 8.11% (inactive)
[19]; [21]
  inhibition: -8.22% and 10.3%
[19]; [22]
  inhibition: -28.6% and 5.54%
[19]; single agent, at 0.05 µM
  inhibition: 18.9% and -12.8%
[19]; single agent, at 5 µM
  inhibition: -12.4% and -14.9%
